{"source": "PubChem BioAssay (NCATS)", "note": "Results filed as inconclusive are left out. Entries that show only a call come without a potency. Values without a mark were called inactive. Activity calls are given as the source filed them. The call rests on the fitted dose curve; in most records, active means well fitted inhibition curve with a large enough effect; inconclusive means small, poorly fitted or top-dose-only effect; inactive means no such curve, though single readings can be large or run the other way.", "data": [{"molecular_target": "Protein phosphatase 1D (Homo sapiens) (UniProt O15297)", "sequence (O15297 whole entry, looked up)": "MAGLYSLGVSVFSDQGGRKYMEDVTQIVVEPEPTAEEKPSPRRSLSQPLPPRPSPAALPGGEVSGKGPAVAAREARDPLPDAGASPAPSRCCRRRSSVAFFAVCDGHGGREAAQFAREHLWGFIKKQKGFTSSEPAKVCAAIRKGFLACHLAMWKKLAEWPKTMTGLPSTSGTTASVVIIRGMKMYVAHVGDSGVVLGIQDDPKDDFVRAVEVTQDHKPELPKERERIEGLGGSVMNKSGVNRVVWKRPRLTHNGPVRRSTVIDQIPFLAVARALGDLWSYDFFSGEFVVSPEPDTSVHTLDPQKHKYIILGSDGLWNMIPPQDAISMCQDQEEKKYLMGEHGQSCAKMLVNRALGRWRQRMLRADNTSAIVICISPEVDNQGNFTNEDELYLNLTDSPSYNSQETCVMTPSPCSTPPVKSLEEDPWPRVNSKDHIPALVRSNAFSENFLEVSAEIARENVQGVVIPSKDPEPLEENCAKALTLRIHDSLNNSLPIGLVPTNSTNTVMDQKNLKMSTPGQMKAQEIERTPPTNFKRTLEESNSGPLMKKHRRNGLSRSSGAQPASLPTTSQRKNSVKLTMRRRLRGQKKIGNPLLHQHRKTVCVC", "assay": "RapidFire Mass Spectrometry qHTS Assay for Modulators of WT P53-Induced Phosphatase 1 (WIP1) (AID 1347424)", "conditions": "WIP1 dephosphorylation of phosphopeptide, RapidFire MS; series mostly up to 63 µM", "description": "Assay Provider (PI): Nathan Coussens Ph. D.\nNational Center for Advancing Translational Sciences (NCATS), Rockville, MD\nNational Institute of Health (NIH), Bethesda, Maryland\nWT P53-Induced Phosphatase 1 (WIP1) is a member of the magnesium-dependent serine/threonine protein phosphatase (PPM) family and is induced by P53 in response to DNA damage. In several human cancers, the WIP1 protein is overexpressed, which is generally associated with a worse prognosis. Although WIP1 is an attractive therapeutic target, no potent, selective, and bioactive small-molecule modulator with favorable pharmacokinetics has been reported. Phosphatase enzymes are among the most challenging targets for small molecules because of the difficulty of achieving both modulator selectivity and bioavailability. Another major obstacle has been the availability of robust and physiologically relevant phosphatase assays that are suitable for high-throughput screening.\nHere, we describe two orthogonal biochemical WIP1 activity assays that utilize phosphopeptides from native WIP1 substrates. We optimized a RapidFire MS assay to quantify the enzymatically dephosphorylated peptide reaction product in a 384-well format. Additionally, a redshifted Rhodamine-PBP fluorescence assay was optimized in a 1,536-well format to enable real-time WIP1 activity measurements through the detection of the orthogonal reaction product, Pi. We validated these two optimized assays by quantitative high-throughput screening against the National Center for Advancing Translational Sciences (NCATS) Pharmaceutical Collection and used secondary assays to confirm and evaluate inhibitors identified in the primary screen.\nSEQUENCE No. (e.g., 1, 2, 3, etc.); […] (e.g., Cells, Incubation, Reagent, etc.); VALUE; DESCRIPTION\n1; Reagent; 50 uL; dispensed assay buffer: 0.1% formic acid in water (10 uL : 40 uL) solution in column 1\n3; Library Compounds; 63 nL; library compounds in DMSO, columns 3-24\n4; Control Compounds; 63 nL; DMSO in wells I-P, columns 1-2, GSK830371 (10 uM, final) in wells A-H, column 2\n5; Time; 1 hr; incubation\n6; Substrate; 2 uL; VEPPL-pS-QETFS (10 uM) in assay buffer, column 2-24\n7; Time; 5 min; incubation\n8; Reagent; 2 uL; 0.5% formic acid in water, columns 2-24\n9; Reagent; 38 uL; VEPPL-S-QETF*S in 0.1% formic acid, columns 2-24\n10; Detection; mass spec; RapidFire mass spectrometry\nNOTES (numbers refer to sequence above)\n1, 2, 6; dispensed reagent in White Nunc 384-well PP microplates (264573); assay buffer: 50 mM Tris-HCl pH 7.5, 30 mM MgCl2, 1 mM TCEP, 0.1 mM EGTA, 75 ug/mL BSA.\n2, 6, 8, 9; Dispensed with BioRaptr (Beckman Coulter)\n2, 6, 9; Final concentrations: 10 nM WIP1; 2 uM VEPPL-pS-QETFS; 1 uM VEFFL-S-QETF*S\n3 & 4; Kalypsys Pintool transfer (Wako USA), Tip wash sequence: water, DMSO, methanol, 20 sec vacuum dry.\n5 & 7; incubation at room temperature\n10; RapidFire mass spectrometry read using the Agilent RapidFire 360 (Clausse, 2019)\nClausse V, et al. Physiologically relevant orthogonal assay for the discovery of small-molecule modulators of WIP1 […] in high-throughput screens. J Biol Chem. 2019, 294(46): 17654-17668. doi:10.1074/jbc.RA119.010201", "values": [{"smiles": "CC1=C(C(=O)OC(C)C)C(c2cccc([N+](=O)[O-])c2)C(C(=O)OC2CN(C(c3ccccc3)c3ccccc3)C2)=C(N)N1", "note": "(stereo not given)", "Potency": "inactive"}, {"smiles": "Cc1nc2n(c(=O)c1CCN1CCC(c3noc4cc(F)ccc34)CC1)CCC[C@H]2O", "Potency": "inactive"}, {"smiles": "CN(C/C=C/c1ccccc1)Cc1cccc2ccccc12", "Potency": "inactive"}, {"smiles": "CCCCCCCCCCCCCCCCOP(=O)([O-])OCC[N+](C)(C)C", "Potency": "inactive"}, {"smiles": "c1ccc(OCc2ccc(CCCN3CCOCC3)cc2)cc1", "Potency": "inactive"}, {"smiles": "CC(C)(C(=O)c1cccnc1)c1cccnc1", "Potency": "inactive"}, {"smiles": "CC(=O)Oc1ccc(C(c2ccc(OC(C)=O)cc2)c2ccccn2)cc1", "Potency": "inactive"}, {"smiles": "CC(=O)Oc1ccc2c(c1)CC[C@@H]1[C@@H]2CC[C@]2(C)[C@@H](O)CC[C@@H]12", "Potency": "inactive"}, {"smiles": "O=C(OCCOCCO)c1ccccc1Nc1cccc(C(F)(F)F)c1", "Potency": "inactive"}, {"smiles": "CC(C)(C)CC(C)(C)c1ccc(OCCOCC[N+](C)(C)Cc2ccccc2)cc1", "Potency": "inactive"}, {"smiles": "CCN1CCCC1=O", "Potency": "inactive"}, {"smiles": "Nc1ccc(/C=C/c2ccc(N)cc2S(=O)(=O)O)c(S(=O)(=O)O)c1", "activity change, negative = inhibition": "-4.22% [at 0.505 µM]"}, {"smiles": "NC(CS)C(=O)O", "note": "(stereo not given)", "Potency": "inactive"}, {"smiles": "CC[C@@H](CO)NCCN[C@@H](CC)CO", "Potency": "inactive"}, {"smiles": "N[C@H](Cc1c[nH]c2ccccc12)C(=O)O", "Potency": "inactive"}, {"smiles": "O=c1c(-c2ccccc2)c1-c1ccccc1", "Potency": "inactive"}, {"smiles": "C#C[C@]1(OC(C)=O)CC[C@H]2[C@@H]3CCC4=C[C@@H](OC(C)=O)CC[C@@H]4[C@H]3CC[C@@]21C", "Potency": "inactive"}, {"smiles": "C[C@@H]1C[C@H]2[C@@H]3CCC4=CC(=O)C=C[C@]4(C)[C@@]3(F)[C@@H](O)C[C@]2(C)[C@H]1C(=O)CO", "Potency": "inactive"}, {"smiles": "C/C=C/c1ccc(OC)cc1", "Potency": "inactive"}, {"smiles": "COc1cccc(CCc2ccccc2OCC(CN(C)C)OC(=O)CCC(=O)O)c1", "note": "(stereo not given)", "Potency": "inactive"}, {"smiles": "O=c1ccc2ccccc2o1", "Potency": "inactive"}, {"smiles": "NCCCC[C@H](N[C@@H](CCc1ccccc1)C(=O)O)C(=O)N1CCC[C@H]1C(=O)O", "Potency": "inactive"}, {"smiles": "Cc1cc(=O)n(-c2ccccc2)n1C", "Potency": "inactive"}, {"smiles": "CC1(C)O[C@@H]2C[C@H]3[C@@H]4C[C@H](F)C5=CC(=O)CC[C@]5(C)[C@H]4[C@@H](O)C[C@]3(C)[C@]2(C(=O)CO)O1", "Potency": "inactive"}, {"smiles": "NCCC(O)(P(=O)(O)O)P(=O)(O)O", "Potency": "inactive"}, {"smiles": "COc1ccc(OC)c(C(O)CNC(=O)CN)c1", "note": "(stereo not given)", "Potency": "inactive"}, {"smiles": "CCCC(=O)O[C@]1(C(=O)CO)CC[C@H]2[C@@H]3CCC4=CC(=O)CC[C@]4(C)[C@H]3[C@@H](O)C[C@@]21C", "Potency": "inactive"}, {"smiles": "CC(C)n1nc(-c2cc3cc(O)ccc3[nH]2)c2c(N)ncnc21", "Potency": "inactive"}, {"smiles": "Oc1c(I)cc(Cl)c2cccnc12", "Potency": "inactive"}, {"smiles": "COc1cccc2c1C(=O)c1c(O)c3c(c(O)c1C2=O)C[C@@](O)(C(C)=O)C[C@@H]3O[C@H]1C[C@H](N)[C@H](O)[C@H](C)O1", "Potency": "inactive"}, {"smiles": "O=C1OC2(c3ccc(O)cc3Oc3cc(O)ccc32)c2ccccc21", "Potency": "inactive"}, {"smiles": "CC(=O)N/N=C/c1ccc([N+](=O)[O-])o1", "Potency": "inactive"}, {"smiles": "Cc1c(C)n(CCN(C)C)c2ccc(C(=O)OCCN(C)C)cc12", "Potency": "inactive"}, {"smiles": "CC(=O)OCC(=O)NCCCOc1cccc(CN2CCCCC2)c1", "Potency": "inactive"}, {"smiles": "CC(C)(CO)[C@@H](O)C(=O)NCCCO", "Potency": "inactive"}, {"smiles": "C=C1C[C@H]2[C@@H]3C=C(C)C4=CC(=O)CC[C@]4(C)[C@H]3CC[C@]2(C)[C@@]1(OC(C)=O)C(C)=O", "Potency": "inactive"}, {"smiles": "NC[C@H]1O[C@H](O[C@H]2[C@H](O[C@@H]3O[C@H](CO)[C@@H](O)[C@H]3O)C(O)[C@H](N)C[C@@H]2N)[C@H](N)[C@@H](O)[C@@H]1O", "note": "(stereo not given in full)", "activity change, negative = inhibition": "6.77% [at 12.6 µM]"}, {"smiles": "CCOc1ccc2nc3cc(N)ccc3c(N)c2c1", "Potency": "inactive"}, {"smiles": "O=C1c2ccccc2C(=O)C1c1ccccc1", "Potency": "inactive"}, {"smiles": "O=C(OCC(O)CO)c1ccccc1Nc1ccnc2cc(Cl)ccc12", "note": "(stereo not given)", "Potency": "inactive"}]}]}
